PubChem BioAssay
For part of these data: Measured potencies and affinities stand elsewhere. The source made the active and inactive calls.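 The calls were made as follows, unless noted: active = hit in primary screen, with calcium signal over 5 SD above buffer well mean in both duplicates; inactive = the rest.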

Experiments:
[1] = system: TRPC4 beta (transient receptor potential cation channel C4), mouse; assay: TRPC4 cation channel opening, retest – cell-based, Fluo4 calcium, HEK293 TRPC4beta/mu-opioid, duplicates, 10 µM, confirmation (AID 2426;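 active = fluorescence ratio normalized to control raised more than 50% in primary screen plus both repeat runs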;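 as to activation: percent rise of integrated ratio over buffer wells lacking compound which define 0%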); details: Fluo4 calcium fluorescence, at 10 µM; stronger effect = higher value
[2] = system: transient receptor potential cation channel C4 beta (TRPC4), mouse; assay: TRPC4 cation channel opening, second retest – cell-based, second round, Fluo4, HEK293 TRPC4beta/mu-opioid, 1 µM, confirmation (AID 2461;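 active = primary screen active and over 50% activation in each of two duplicate runs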;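 as to activation: 0% = wells without test compound as baseline of integrated fluorescence ratio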); details: Fluo4 calcium fluorescence, at 1 µM; stronger effect = higher value
[3] = system: TRPC4 (transient receptor potential cation channel C4 beta), mouse; assay: potentiation of DAMGO EC20 TRPC4 response – cell-based, second round, Fluo-4, HEK293 TRPC4beta/mu-opioid, 1 µM, confirmation (AID 2554;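 active = primary screen hit whose fluorescence ratio, in both repeats, exceeds the weak agonist control mean by 3 SD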); details: DAMGO EC20, Fluo-4 calcium flux, at 1 µM; stronger effect = higher value
[4] = system: TRPC4 beta (transient receptor potential cation channel C4), mouse; assay: potentiation of DAMGO EC20 TRPC4 response – cell-based, Fluo-4, HEK293 TRPC4beta/mu-opioid, confirmation (AID 2555;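 active = primary screen hit whose calcium fluorescence ratio, in both repeats, exceeds the weak agonist control mean by 3 SD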); details: DAMGO EC20, Fluo-4 calcium flux, at 10 µM; stronger effect = higher value
[5] = molecular target: Short transient receptor potential channel 4 (Mus musculus) (UniProt Q9QUQ5); assay: blockers of DAMGO-evoked TRPC4 calcium flux – cell-based, Fluo4, HEK293 TRPC4beta/mu-opioid, confirmation (AID 2636;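 active = calcium signal cut by more than 3 SD below the full-agonist control yet still positive, in both repeats and the earlier primary screen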); details: at 10 µM; stronger effect = higher value
Short transient receptor potential channel 4 (Mus musculus), sequence (Q9QUQ5 whole entry, looked up): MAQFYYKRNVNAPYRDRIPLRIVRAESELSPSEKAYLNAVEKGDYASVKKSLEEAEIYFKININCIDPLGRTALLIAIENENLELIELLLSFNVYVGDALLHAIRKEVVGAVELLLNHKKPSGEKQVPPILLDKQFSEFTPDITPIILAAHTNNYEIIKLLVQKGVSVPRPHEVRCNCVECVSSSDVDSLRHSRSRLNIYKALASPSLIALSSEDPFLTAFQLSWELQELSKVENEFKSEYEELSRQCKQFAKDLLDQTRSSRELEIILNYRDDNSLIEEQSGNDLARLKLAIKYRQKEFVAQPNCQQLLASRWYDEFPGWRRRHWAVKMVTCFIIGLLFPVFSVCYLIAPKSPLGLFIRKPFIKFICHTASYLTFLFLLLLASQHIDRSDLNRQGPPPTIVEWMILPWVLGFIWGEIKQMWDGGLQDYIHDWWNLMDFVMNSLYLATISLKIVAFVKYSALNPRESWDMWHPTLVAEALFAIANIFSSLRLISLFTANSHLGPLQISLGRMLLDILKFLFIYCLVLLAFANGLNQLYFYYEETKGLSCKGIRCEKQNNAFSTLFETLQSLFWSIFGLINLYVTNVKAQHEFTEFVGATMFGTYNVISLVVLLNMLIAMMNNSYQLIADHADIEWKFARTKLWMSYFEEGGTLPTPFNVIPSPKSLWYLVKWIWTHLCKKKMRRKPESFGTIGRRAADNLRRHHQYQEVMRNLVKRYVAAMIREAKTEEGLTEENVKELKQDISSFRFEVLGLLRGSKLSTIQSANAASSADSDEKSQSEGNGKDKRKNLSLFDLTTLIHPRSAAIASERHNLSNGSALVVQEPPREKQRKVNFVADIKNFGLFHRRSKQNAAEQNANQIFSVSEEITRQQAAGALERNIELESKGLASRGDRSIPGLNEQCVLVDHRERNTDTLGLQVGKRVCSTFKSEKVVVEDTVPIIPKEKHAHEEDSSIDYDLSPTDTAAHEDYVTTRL

[6] = molecular target: Short transient receptor potential channel 4 (Mus musculus) (UniProt Q9QUQ5); assay: blockers of DAMGO-evoked TRPC4 calcium flux – cell-based, second round, Fluo4, HEK293 TRPC4beta/mu-opioid, 1 µM, confirmation (AID 2637;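 active = calcium signal ratio cut to more than 3 SD under the fully stimulated control mean yet still positive, in both repeats and the primary screen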); details: at 1 µM; stronger effect = higher value
[7] = molecular target: Short transient receptor potential channel 4 (Mus musculus) (UniProt Q9QUQ5); assay: potentiation of DAMGO-evoked TRPC4 calcium signal – cell-based, HEK293 TRPC4/mu-opioid, Fluo-4 calcium, EC20 DAMGO, dose response (AID 434941;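 active = earlier screen potentiator hit that boosts the TRPC4 ion channel at some dose, with a dose response; inactive = no potentiation, no dose response, or not a prior hit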;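 also: calcium entry triggered by an EC20 dose of DAMGO at the co-expressed mu-opioid receptor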)
[8] = molecular target: Short transient receptor potential channel 4 (Mus musculus) (UniProt Q9QUQ5); assay: block of DAMGO-driven TRPC4 calcium entry – cell-based, HEK293 TRPC4/mu-opioid, Fluo-4 calcium, dose response (AID 434942;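 active = primary screen inhibitor hit that blocks the TRPC4 channel at some tested dose, yielding a dose curve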)
[9] = molecular target: Short transient receptor potential channel 6 (Mus musculus) (UniProt Q61143); assay: TRPC6 blockade by TRPC4 inhibitor hits – cell-based, HEK293, membrane potential dye, duplicate, selectivity assay for TRPC4 inhibitor project, confirmation (AID 434948;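 active = active in primary screen and both duplicates, each dropping signal beyond three positive-control SD with fluorescence still positive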); details: HEK293 TRPC6, membrane potential dye fluorescence, at 10 µM, stimulated with maximal-effect acetylcholine; stronger effect = higher value
Short transient receptor potential channel 6 (Mus musculus), sequence (Q61143 whole entry, looked up): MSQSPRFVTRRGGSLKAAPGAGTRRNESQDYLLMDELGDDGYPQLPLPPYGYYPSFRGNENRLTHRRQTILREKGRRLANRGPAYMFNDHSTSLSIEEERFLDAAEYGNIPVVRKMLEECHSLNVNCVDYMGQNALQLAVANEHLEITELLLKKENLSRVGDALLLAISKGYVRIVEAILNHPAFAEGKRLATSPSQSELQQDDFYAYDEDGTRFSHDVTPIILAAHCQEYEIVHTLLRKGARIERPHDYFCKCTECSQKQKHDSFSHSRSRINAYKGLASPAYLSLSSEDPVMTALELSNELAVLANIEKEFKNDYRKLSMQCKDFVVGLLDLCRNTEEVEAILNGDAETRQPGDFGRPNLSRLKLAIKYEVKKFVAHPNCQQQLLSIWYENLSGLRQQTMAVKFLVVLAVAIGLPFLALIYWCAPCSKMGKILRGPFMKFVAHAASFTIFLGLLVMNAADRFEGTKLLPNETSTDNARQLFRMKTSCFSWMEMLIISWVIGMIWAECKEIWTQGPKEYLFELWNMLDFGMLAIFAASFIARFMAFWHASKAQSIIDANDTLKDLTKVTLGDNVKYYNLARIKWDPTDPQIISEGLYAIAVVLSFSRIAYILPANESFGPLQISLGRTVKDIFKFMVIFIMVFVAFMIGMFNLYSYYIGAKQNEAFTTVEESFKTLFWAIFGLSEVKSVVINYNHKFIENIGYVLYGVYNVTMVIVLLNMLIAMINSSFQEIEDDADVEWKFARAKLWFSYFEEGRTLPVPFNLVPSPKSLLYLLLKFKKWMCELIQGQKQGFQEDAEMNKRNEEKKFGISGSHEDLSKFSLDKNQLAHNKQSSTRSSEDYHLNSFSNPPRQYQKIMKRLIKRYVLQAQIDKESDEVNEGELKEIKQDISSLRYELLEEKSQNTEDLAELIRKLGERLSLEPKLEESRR

[10] = molecular target: Short transient receptor potential channel 6 (Mus musculus) (UniProt Q61143); assay: TRPC6 opening by TRPC4 activator hits – cell-based, HEK293, membrane potential dye, duplicate, selectivity assay for TRPC4 activator project, confirmation (AID 434950;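 active = membrane potential signal rise above negative control mean plus 3 SD in both duplicates, also active in the earlier TRPC4 screen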;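 as to activation: 0% = buffer only wells and 100% = acetylcholine maximal-effect wells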); details: HEK293 TRPC6, membrane potential fluorescence, at 10 µM; activation: stronger effect = higher value; outcome: activation
[11] = molecular target: Short transient receptor potential channel 6 (Mus musculus) (UniProt Q61143); assay: positive modulators of mouse TRPC6 channel – HEK293 cells, membrane potential dye, duplicate, selectivity assay for TRPC4 potentiator project, confirmation (AID 434952;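 active = compound raising the membrane signal above positive-control mean plus 3 SD in both repeats, and a primary screen hit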); details: HEK293 TRPC6, membrane potential dye fluorescence, at 10 µM, maximal acetylcholine added after compound; stronger effect = higher value
[12] = molecular target: Short transient receptor potential channel 4 (Mus musculus) (UniProt Q9QUQ5); assay: calcium flux activators in TRPC4/5HT1a cells, counter-screen for TRPC4 activator project, cell-based, second counter screen, HEK293 TRPC4/5HT1a, Fluo-4 (AID 434977;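 active = calcium signal rise above buffer-control mean plus 5 SD in both duplicates, and also a hit in the primary screen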;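 as to activation: plate controls were assay buffer for no effect and maximal serotonin response for full effect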); details: Fluo-4 calcium flux, at 10 µM; stronger effect = higher value
[13] = serotonin-gated TRPC4 signal block – cell-based, second counter screen, HEK293 TRPC4/5HT1a, Fluo-4, counter-screen for TRPC4 inhibitor project, confirmation (AID 434978;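 active = primary screen active whose calcium signal fell more than 3 SD beyond the full-serotonin control mean in both duplicate plates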;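 as to outcome: serotonin given first at submaximal then at maximal dose after compound preincubation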); details: Fluo-4 calcium flux, at 10 µM, serotonin added to trigger calcium flux; stronger effect = higher value
[14] = system: TRPC4 (mouse), co-expressed with 5HT1a in HEK293; assay: enhancement of serotonin-evoked TRPC4 response – cell-based, second counter screen, HEK293 TRPC4/5HT1a, Fluo-4, counter-screen for TRPC4 potentiator project, confirmation (AID 434979;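 active = signal rise over 3 SD above mean of control wells given weak agonist, in both repeats and first screen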); details: Fluo-4 calcium flux, at 10 µM, serotonin added at its EC20 dose; stronger effect = higher value
[15] = nonspecific calcium rise without TRPC4 – cell-based, HEK293 mu-opioid receptor line, counter-screen for TRPC4 activator project, confirmation (AID 449723); details: HEK293 mu-opioid cells, Fluo-4 calcium fluorescence, at 10 µM; stronger effect = higher value;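 also: counter screen cells carry the mu-opioid receptor alone and lack TRPC4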
[16] = nonspecific potentiation of DAMGO calcium response – cell-based, HEK293 mu-opioid receptor line, counter-screen for TRPC4 allosteric potentiator project, confirmation (AID 449724;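 active = calcium signal rise more than 3 SD above the low-dose agonist control mean, in both duplicate plates and the primary screen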); details: HEK293 mu-opioid receptor cells, Fluo-4 calcium flux, at 10 µM, compound added before EC20 DAMGO stimulus; stronger effect = higher value

CCN1CCN(c2ccc(S(=O)(=O)N3CCCCC3)cc2NC(=O)c2cccc(C)c2[N+](=O)[O-])CC1
active: activation [1] 143% | activation [12] 40.7%
inactive: outcome [2] | outcome [3] | outcome [4] | outcome [5] | outcome [6] | outcome [7] | outcome [8] | outcome [9] | outcome [10] | outcome [11] | outcome [13] | outcome [14] | outcome [15] | outcome [16]

Cc1sc2ncnc(NCC(C)(C)N3CCOCC3)c2c1C
active: activation [1] 178% | activation [2] 109% | activation [12] 62.7%
inactive: outcome [3] | outcome [4] | outcome [5] | outcome [6] | outcome [7] | outcome [8] | outcome [9] | outcome [10] | outcome [11] | outcome [13] | outcome [14] | outcome [15] | outcome [16]

Cc1csc2c(N3CCN(C(=S)Nc4ccc(F)cc4F)CC3)ncnc12
active: activation [1] 126% | activation [12] 40.5%
inactive: outcome [2] | outcome [3] | outcome [4] | outcome [5] | outcome [6] | outcome [7] | outcome [8] | outcome [9] | outcome [10] | outcome [11] | outcome [13] | outcome [14] | outcome [15] | outcome [16]

COc1cc(OC)cc(C(=O)NCCCN2CCN(CCCNC(=O)c3cc(OC)cc(OC)c3)CC2)c1
inactive: outcome [3] | outcome [4] | outcome [5] | outcome [6] | outcome [7] | outcome [8] | outcome [9] | outcome [11] | outcome [13] | outcome [14] | outcome [15] | outcome [16]
active: activation [1] 121% | activation [2] 94% | activation [10] 31.5% | activation [12] 30.4%

Cc1ccc(/C=N\NC(=O)C2COc3cc4ccccc4cc3O2)o1 (stereo not given)
active: activation [1] 102% | activation [10] 27% | activation [12] 40.6%
inactive: outcome [2] | outcome [3] | outcome [4] | outcome [5] | outcome [6] | outcome [7] | outcome [8] | outcome [9] | outcome [11] | outcome [13] | outcome [14] | outcome [15] | outcome [16]

COc1ccc(C(CNCC(=O)Nc2ccccc2F)N(C)C)cc1 (stereo not given)
inactive: outcome [1] | outcome [3] | outcome [4] | outcome [5] | outcome [6] | outcome [7] | outcome [8] | outcome [9] | outcome [11] | outcome [12] | outcome [13] | outcome [14] | outcome [15] | outcome [16]
active: activation [2] 105% | activation [10] 59%

CCn1c(N2CCN(C(=O)Nc3ccc(F)cc3)CC2)nc2ccccc21
active: activation [1] 119% | activation [10] 41% | activation [12] 28.1%
inactive: outcome [2] | outcome [3] | outcome [4] | outcome [5] | outcome [6] | outcome [7] | outcome [8] | outcome [9] | outcome [11] | outcome [13] | outcome [14] | outcome [15] | outcome [16]

CN(C)C(CNC(=O)CCc1c[nH]c2ccccc12)c1ccccc1 (stereo not given)
inactive: outcome [3] | outcome [4] | outcome [5] | outcome [6] | outcome [7] | outcome [8] | outcome [9] | outcome [11] | outcome [12] | outcome [13] | outcome [14] | outcome [15] | outcome [16]
active: activation [1] 89% | activation [2] 83% | activation [10] 26%

O=C(NCc1cccnc1)C1CCCN(Cc2cnn(-c3ccccc3)c2-n2cccc2)C1 (stereo not given)
active: activation [1] 83% | activation [10] 46% | activation [12] 16.2%
inactive: outcome [2] | outcome [3] | outcome [4] | outcome [5] | outcome [6] | outcome [7] | outcome [8] | outcome [9] | outcome [11] | outcome [13] | outcome [14] | outcome [15] | outcome [16]

Cc1ccc(C(=O)NNC(=S)NC(=O)c2ccc(Cl)cc2)cc1
active: activation [10] 29.5% | activation [12] 77.8%
inactive: outcome [1] | outcome [2] | outcome [3] | outcome [4] | outcome [5] | outcome [6] | outcome [7] | outcome [8] | outcome [9] | outcome [11] | outcome [13] | outcome [14] | outcome [15] | outcome [16]

CN(C)CCCN(C(=O)c1ccc(S(=O)(=O)N2CCOCC2)cc1)c1nc2ccc(F)cc2s1
inactive: outcome [2] | outcome [3] | outcome [4] | outcome [5] | outcome [6] | outcome [7] | outcome [8] | outcome [9] | outcome [10] | outcome [11] | outcome [12] | outcome [13] | outcome [14] | outcome [15] | outcome [16]
active: activation [1] 104%

O=C(C1CCCN(Cc2ccccc2F)C1)N1CCc2ccccc2C1 (stereo not given)
active: activation [1] 96% | activation [2] 98% | activation [10] 56.5% | activation [12] 40.5%
inactive: outcome [3] | outcome [4] | outcome [5] | outcome [6] | outcome [7] | outcome [8] | outcome [9] | outcome [11] | outcome [13] | outcome [14] | outcome [15] | outcome [16]

O=S(=O)(c1ccccc1)c1nnn2c1nc(NC1CCN(Cc3ccccc3)CC1)c1cc(Cl)ccc12
inactive: outcome [2] | outcome [3] | outcome [4] | outcome [5] | outcome [6] | outcome [7] | outcome [8] | outcome [9] | outcome [10] | outcome [11] | outcome [12] | outcome [13] | outcome [14] | outcome [15] | outcome [16]
active: activation [1] 64%

CCn1c(=O)cc(OCC(=O)NCCCN2CC(C)CC(C)C2)c2ccccc21 (stereo not given)
inactive: outcome [3] | outcome [4] | outcome [5] | outcome [6] | outcome [7] | outcome [8] | outcome [9] | outcome [10] | outcome [11] | outcome [13] | outcome [14] | outcome [15] | outcome [16]
active: activation [1] 80% | activation [2] 73% | activation [12] 17.3%

NCCCn1c(C(=O)c2cc(Cl)c(N)c(Cl)c2)c2ccccc2[n+]1[O-]
inactive: outcome [3] | outcome [4] | outcome [6] | outcome [7] | outcome [8] | outcome [9] | outcome [10] | outcome [11] | outcome [14] | outcome [15] | outcome [16]
active: activation [1] 179% | activation [2] 103% | inhibition [5] 83% | activation [12] 67.1% | inhibition [13] 14%
